# The campaign covered roughly 350,000 compounds. About 5,500 (1.6%) were called active.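 The calls were made as follows: active = significant combined selectivity score with lowered wild-type GFP, culture density cut under 30%, mutant RFP and density less affected; inactive = any of these conditions unmet.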 This excerpt belongs to a sample that is enriched for actives.
# Assay: GFP drop in mixed WT/humanized-ribosome E. coli culture – GFP/RFP fluorescence, OD600, single point, bacterial rRNA inhibitor project, primary screen (AID 720706)
# Settings: E. coli WT GFP vs humanized-ribosome RFP mutants, 24 h; GFP signal change (wild-type ribosome): stronger effect = lower value, DMSO median 0, no signal -100; OD600 change: measured here: OD600 growth, DMSO median 0, no signal -100; RFP signal change: measured here: RFP humanized mutant strains, DMSO median 0, no signal -100, concentration not given here
Structure (SMILES),GFP signal change (wild-type ribosome),OD600 change,RFP signal change
COc1ccc(/C=N/NC(=O)C2CC2)c(OC)c1OC,20.9% (inactive),9.1%,-1.71%
COc1ccc(-c2csc(Nc3cccc(C)n3)n2)cc1OC,-3.87% (inactive),-21.5%,23%
CCCNC(=O)N1CC2(CN(C(=O)C3CCCCC3)C2)c2c([nH]c3cc(OC)ccc23)[C@@H]1CO,-0.587% (inactive),-2.63%,-0.961%
COCC(=O)Nc1ccc2c(c1)C(=O)N(C)C[C@@H](OC)[C@@H](C)CN(CC1CCCCC1)[C@@H](C)CO2,0.911% (inactive),5.47%,-0.068%
Nc1ccccc1Sc1cc(Cl)nnc1Cl,2.47% (inactive),3.13%,-2.25%
Oc1ccc(/C=N/N(Cc2ccccc2)c2ccccc2)cc1,-13.9% (inactive),-1.62%,0.2%
Cc1n[nH]c(C)c1S(=O)(=O)N1CCCC(C(=O)Nc2ccc(Br)cc2)C1 (centres undefined),-18.5% (active),-8.94%,2.17%
Oc1ccc(-n2nnnc2SCc2c(F)cccc2Cl)cc1,-53.5% (inactive),-72.8%,-14.2%
CC1CCCCC12NC(=O)N(CC(=O)OCC(=O)NCc1ccc(F)cc1)C2=O (centres undefined),-2.84% (inactive),-0.669%,-1.07%
O=C1/C(=C/c2ccc(F)cc2)SC(=S)N1CCCC(=O)N1CCCCC1CCO (centres undefined),-19.1% (inactive),-28.5%,-4.34%
O=S(=O)(N[C@@H]1CC[C@H](CCn2cc(C3(O)CCCC3)nn2)O[C@@H]1CO)c1ccc(Cl)cc1,1% (inactive),-3.78%,-2.53%
CCNC(=O)[C@H]1[C@H](CO)[C@H]2Cn3c(cccc3=O)[C@H]2N1C(=O)C1CCCC1,4.25% (inactive),-2.66%,-1.17%
C[C@@H]1CN([C@@H](C)CO)S(=O)(=O)c2ccc(C#C[C@@H](C)O)cc2O[C@@H]1CN(C)CC1CC1,1.29% (inactive),-4.39%,-1.26%
N#Cc1cccc(C(=O)NCC2CCN(C(=O)C(=O)c3cc4ccccc4o3)CC2)c1,-2.59% (inactive),-1.64%,-0.945%
Cc1[nH]n(C)c(=O)c1C(=O)c1c(-c2c(Cl)cccc2Cl)noc1C,23.4% (inactive),10.3%,1.84%
O=[N+]([O-])c1cc([N+](=O)[O-])c2cccnc2c1O,-15.7% (inactive),19.1%,3.26%
CO[C@H]1CN(C)C(=O)c2cc(NC(=O)c3cnccn3)ccc2OC[C@@H](C)N(CC2CC2)C[C@@H]1C,1.98% (inactive),-3.03%,-2.31%
CN(C)C(=O)c1ccc(-c2ccc(C3[C@@H]4CN(S(=O)(=O)c5cccc(Cl)c5)C[C@H]3N4)cc2)cc1 (some centres undefined),-4.17% (inactive),-4.3%,1.15%
O=C(NCC[C@H]1CC[C@H](NS(=O)(=O)c2ccccc2)[C@H](CO)O1)c1cc(Cl)cc(Cl)c1,-5.21% (inactive),-26.1%,22%
CCc1noc(C)c1C(=O)Nc1nc(-c2ccccc2)cs1,-30.7% (active),-24.6%,-5.38%
COc1ccc(C)cc1N(CC(=O)NC(C)c1ccccc1)S(C)(=O)=O (centres undefined),7.63% (inactive),6.56%,4.34%

Structure (SMILES),GFP signal change (wild-type ribosome),OD600 change,RFP signal change
COc1ccc2c3c(n(C)c2c1)[C@H](CO)NCC31CN(Cc2cc(F)ccc2F)C1,-2.04% (inactive),1.28%,1.51%
Cc1nc(-c2ccc([N+](=O)[O-])cc2)c(-c2ccccc2)o1,-32% (active),-14.4%,13.4%
CS(=O)(=O)N(CC(=O)N1CCc2ccccc2C1)c1ccc(Br)cc1,-22.4% (active),-11%,0.676%
O=C(COC(=O)C1CCCO1)Nc1nc(-c2ccc(F)cc2)cs1 (centres undefined),-5.81% (inactive),-14.9%,-1.04%
COc1ccc(CNC(=O)/C(C#N)=C/c2cccc(OC)c2OC)cc1,-12.3% (inactive),-6.5%,1.12%
COc1ccc(CNC(=O)C2CCN(C(=O)c3ccco3)CC2)cc1,-1.02% (inactive),2.41%,0.192%
O=C1N[C@H](Cc2ccccc2)COCc2cn(nn2)CC[C@@H]1Cc1ccc(-c2ccccc2)cc1,-0.275% (inactive),6.34%,-4.54%
CCc1cc(C(=O)OC)c(NC(=O)CC2Sc3ccc(C(F)(F)F)cc3NC2=O)s1 (centres undefined),0.188% (inactive),4.88%,-2.55%
O=C(NN=Cc1ccccc1O)NN=Cc1ccccc1O,-15.2% (inactive),-34.3%,-9.61%
C[C@@H]1CN([C@@H](C)CO)C(=O)c2cccc(NC(=O)Nc3ccc(F)cc3)c2O[C@H]1CN(C)Cc1ccc(-c2ccccc2)cc1,-7.51% (inactive),-2.98%,-0.352%
COc1ccc2nc(NC(=O)NC3CCCCC3)sc2c1,-22.5% (active),-17.5%,7.27%
CNC(=O)c1ccsc1NC(=O)c1ccc(S(=O)(=O)N2CCc3ccccc32)cc1,-14% (active),-3.21%,-0.575%
COCC#Cc1cnc2c(c1)C(=O)N([C@H](C)CO)C[C@@H](C)[C@@H](CN(C)Cc1ccccc1F)O2,4.01% (inactive),9.71%,-0.92%
COc1ccc(/C=C2\SC(=S)N(CCC(=O)N3CCOCC3)C2=O)cc1OC,10.4% (inactive),16.7%,0.46%
O=C(NCc1ccc2c(c1)OCO2)c1c(O)nc2sccn2c1=O,9.79% (inactive),1.77%,0.304%
O=C(Nc1cccc(-n2cnnn2)c1)c1cccnc1,1.1% (inactive),2.52%,0.952%
O=C(CCc1ccccc1)Nc1ncc([N+](=O)[O-])s1,-42.5% (active),-20.7%,2.67%
O=C(NCc1ccccc1Cl)NC(=O)c1csc([N+](=O)[O-])c1,12.9% (inactive),2.99%,1.52%
C[C@@H]1CN([C@H](C)CO)C(=O)c2cccc(NS(=O)(=O)c3ccc(F)cc3)c2O[C@@H]1CN(C)S(=O)(=O)c1ccc(Cl)cc1,-1.76% (inactive),-16.2%,-1.81%
COc1cc(/C=N/NC(=S)Nc2cccnc2)cc(OC)c1O,1.59% (inactive),0.97%,-1.01%
CC1CC2=C(CC1/C=N/NC(N)=S)C(C)(C)CCC2 (centres undefined),-18.2% (active),0.8%,-0.09%

Structure (SMILES),GFP signal change (wild-type ribosome),OD600 change,RFP signal change
C=CCOC(=O)N1CCC2CC1c1cc(-c3ccc(OC)cc3)ccc12 (centres undefined),3.93% (inactive),0.963%,-4.99%
COc1cccc(NC(=O)COc2cccnc2[N+](=O)[O-])c1,2.25% (inactive),2.69%,-3.22%
S=C(NN=Cc1ccccn1)Nc1ccccn1,-3.3% (inactive),1.4%,-6.11%
Cc1ccc(C(=O)C[n+]2cc(-c3ccccc3)n3c2CCCCC3)cc1,-44.5% (inactive),-43.4%,50.7%
Cc1ccccc1-c1cc(C(=O)NCC2CC2)n(CC2CC(c3cccnc3)=NO2)n1 (centres undefined),-8.08% (inactive),-3.34%,-12%
Cc1noc(C)c1NC(=O)Nc1ccc2c(c1)C(=O)N([C@H](C)CO)C[C@@H](C)[C@@H](CN(C)Cc1ccncc1)OCCCC[C@H](C)O2,0.824% (inactive),10.7%,-1.14%
CO[C@H]1CN(C)C(=O)c2ccc(NC(=O)CC(F)(F)F)cc2OC[C@@H](C)N(C(=O)c2ccccc2F)C[C@@H]1C,3.23% (inactive),1.55%,3.46%
Cc1ccccc1NC(=O)CCOc1ccccc1,6.54% (inactive),-4.25%,2.04%
COc1ccc(N(CC(=O)N2CCCCCC2)S(=O)(=O)c2ccccc2)cc1,-1.75% (inactive),-4.39%,-2.53%
CCc1nc(N2CCN(C(C)=O)CC2)c2c3c(sc2n1)CCCC3,-24.3% (inactive),-27.4%,-2.91%
COc1ccc(S(=O)(=O)Nc2ccc3cn[nH]c3c2)cc1[N+](=O)[O-],3.58% (inactive),9.25%,-2.09%
C[C@H](CO)N1C[C@H](C)[C@@H](CN(C)C(=O)C2CC2)Oc2cc(C#CC(C)(C)O)ccc2S1(=O)=O,1.02% (inactive),10.5%,-2.74%
CCCN1C[C@@H](C)[C@@H](OC)CN(C)C(=O)c2cc(NC(=O)NC3CCCCC3)ccc2OC[C@H]1C,2.68% (inactive),4.16%,-1.33%
O=C(NCCCN1CCN(c2ccc(F)cc2)CC1)Nc1ccc([N+](=O)[O-])cc1,-23.1% (active),-16.1%,9.67%
COC(=O)c1ccc(CSc2nc3ccccc3c(=O)n2-c2cccc(OC)c2)o1,1.15% (inactive),-0.729%,0.461%
O=C(CSc1nnc(-c2ccco2)n1Cc1ccccc1)NC(=O)NCc1ccco1,-20.4% (active),-7.72%,1.04%
CC(C)CNc1ncnc2c1cnn2Cc1ccc(Cl)cc1,-36.1% (active),-17.1%,-0.858%
COc1ccc(S(=O)(=O)Nc2ccc3c(c2)CC(=O)N([C@H](C)CO)C[C@H](C)[C@@H](CN(C)C(=O)NC(C)C)O3)cc1,1.06% (inactive),6.54%,-0.682%
C/C=C/c1ccc([C@@H]2[C@@H](CO)N3C(=O)CN(C(=O)Nc4cccc(OC)c4)C[C@@H]23)cc1,-1.73% (inactive),-7.8%,3.44%
COc1cccc(S(=O)(=O)N2CCCCN3[C@H](CO)[C@H](c4ccc(C#CC5CC5)cc4)[C@H]3C2)c1,-57.8% (inactive),-71%,-6.51%
COc1cc(Cl)ccc1OCc1cc(C(=O)N(C)CCc2c(C)n[nH]c2C)no1,-23.6% (active),-18.4%,4.51%

# Reference: PubChem BioAssay AID720706 (Broad Institute, 2013)
